Data on 11 compounds can be found in PubChem BioAssay (NCATS).

For assay [1], the target named is Metallo-beta-lactamase type 2 (Klebsiella pneumoniae) (UniProt C7C422). Nature of the assay: qHTS to identify inhibitors of the New Delhi Metallo-beta-lactamase (NDM): assay validation screen against the NCATS LOPAC Collection (AID 1794843). The gist of the method:
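Absorbance at 485 nm from nitrocefin turnover (50 uM solution added), read at plateau, gives the read-out. Compounds in DMSO were incubated first with 2 nM final NDM-1 in pH 7.0 HEPES buffer containing 1 uM ZnSO4 and 0.01% Tween20.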

Assay [2] concerns the target Glutathione peroxidase 1 (Homo sapiens) (UniProt P07203). Nature of the assay: Primary qHTS Assay for Inhibitors of Recombinant Selenoprotein Glutathione Peroxidase 1 (GPX1) (AID 1845191). Also: nearly all actives have a fitted effect of over 65% in size. Summed up: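 GR-coupled assay: compounds preincubated 30 min at room temperature with GPX1, then reaction started with CHP; final 10 nM GPX1, 1 mM GSH, 0.5 mM CHP, 0.5 mM NADPH, 100 nM GR, 0.01% BSA, pH 7.5 Tris buffer. NADPH fluorescence (340/450 nm) read at 0 and 15 min.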

For assay [3], the target named is Phospholipid hydroperoxide glutathione peroxidase GPX4 (Homo sapiens) (UniProt P36969). Nature of the assay: Primary qHTS Assay for Inhibitors of Recombinant Selenoprotein Glutathione Peroxidase 4 (GPX4) (AID 1845192). Also: nearly all actives have a fitted effect of over 65% in size. Summed up:
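GR-coupled assay: recombinant GPX4 preincubated 30 min with compound at room temperature; final 200 nM GPX4, 1 mM GSH, 0.5 mM cumene hydroperoxide, 0.5 mM NADPH, 100 nM GR, 0.01% BSA, pH 7.5 Tris. NADPH fluorescence (340/450 nm) read at 0 and 15 min.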

Assay [4] can be described thus: Quantitative High-Throughput drug screen in 47 multiple myeloma cell lines against the NCATS MIPE library collection: Delta47_JCRB cell viability assay (AID 1918925; also: nearly all actives have a fitted effect of over 45% in size; also: potency is read from the fitted curve at half-maximal effect). The gist of the method: (§1)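 CellTiter-Glo luminescence (ATP) after 48 h compound exposure, 37C/5% CO2; 500 cells/well; MIPE 4.0 approved/investigational drugs pinned in; DMSO = 100%, media only = 0% viability.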

Assay [5] in a line: Quantitative High-Throughput drug screen in 47 multiple myeloma cell lines against the NCATS MIPE library collection: EJM_DSMZ cell viability assay (AID 1918926; also: nearly all actives have a fitted effect of over 30% in size). Summed up: as §1
A short description of assay [6]: Quantitative High-Throughput drug screen in 47 multiple myeloma cell lines against the NCATS MIPE library collection: AMO1_DSMZ cell viability assay (AID 1918927; also: nearly all actives have a fitted effect of over 30% in size; also: potency is read from the fitted curve at half-maximal effect). Summed up:
as §1

The nature of assay [7]: Quantitative High-Throughput drug screen in 47 multiple myeloma cell lines against the NCATS MIPE library collection: ARP1_JJKsccF8 cell viability assay (AID 1918928; also: nearly all actives have a fitted effect of over 40% in size). The gist of the method:
(§2)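 ATP readout (CellTiter-Glo), 48 h drug incubation, 37 °C/5% CO2, 500 cells per well; normalisation to DMSO (100%) and media-only (0%) controls.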

Assay [8] is described as follows: Quantitative High-Throughput drug screen in 47 multiple myeloma cell lines against the NCATS MIPE library collection: Karpas620_DSMZ cell viability assay (AID 1918959). Also: nearly all actives have a fitted effect of over 30% in size. Also: potency is read from the fitted curve at half-maximal effect. Summed up: (§3)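 Inhibition of cell viability is measured here. Each line was plated at 500 cells per well, treated with MIPE 4.0 drugs, kept 48 hours at 37C, then assayed for ATP content by CellTiter-Glo luminescence.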

A short description of assay [9]: Quantitative High-Throughput drug screen in 47 multiple myeloma cell lines against the NCATS MIPE library collection: KMM1_JCRB cell viability assay (AID 1918960). Also: nearly all actives have a fitted effect of over 30% in size. The gist of the method: as §2
The nature of assay [10]: Quantitative High-Throughput drug screen in 47 multiple myeloma cell lines against the NCATS MIPE library collection: JIM3_ECACC cell viability assay (AID 1918963; also: nearly all actives have a fitted effect of over 35% in size; also: potency is read from the fitted curve at half-maximal effect). The gist of the method:
as §3

A short description of assay [11]: Primary fluorescence-based thiol-reactive (MSTI) qHTS assay for identification of artifact compounds. (AID 1845221).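 Also: thiol-reactive compounds lower the probe fluorescence signal; nearly all actives have a fitted effect of over 65% in size.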 Summed up:
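Reactivity toward the thiol probe MSTI (4 uM) is scored by fluorescence at Ex/Em 525/598 nm after 1 h at room temperature. Acetyl-MSTI and MSTI define the activity scale.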

Assay [12] relates to Nanoluciferase (engineered Oplophorus gracilirostris luciferase). Nature of the assay: Primary Nanoluciferase (NLuc) qHTS assay for identification of artifact compounds. (AID 1845222).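 Also: NLuc secreted into diluted conditioned medium of S16 cells.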 Summed up: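 qHTS format, against NLuc in S16 cell-conditioned medium. Nano-Glo substrate 1:100 was added after 15 min at room temperature. Luminescence was taken after a further 5 min.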
Assay [13] in a line: Primary redox qHTS assay for identification of artifact compounds. (AID 1845223). Summed up:
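Amplex Red (25 uM) and HRP (250 mU/mL) in HBSS, with compounds for 15 min, then 250 uM DTT for 30 min, room temperature, dark. Fluorescence 525/598 nm read; normalized to DMSO and 10 uM DA3003; Hill fit.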

Assay [14] is described as follows: Quantitative High-Throughput drug screen in 47 multiple myeloma cell lines against the NCATS MIPE library collection: FR4_PLB cell viability assay (AID 1918924; also: nearly all actives have a fitted effect of over 35% in size). The gist of the method:
as §3

Assay [15] is described as follows: Quantitative High-Throughput drug screen in 47 multiple myeloma cell lines against the NCATS MIPE library collection: ARD_JJKsccE7 cell viability assay (AID 1918929; also: potency is read from the fitted curve at half-maximal effect). The gist of the method: as §1
Assay [16] is described as follows: Quantitative High-Throughput drug screen in 47 multiple myeloma cell lines against the NCATS MIPE library collection: Karpas417_ECACC cell viability assay (AID 1918961). Also: potency is read from the fitted curve at half-maximal effect. The note with it: Karpas417 myeloma viability, CellTiter-Glo ATP luminescence, 48 h; viability (% of DMSO): at 45.8 µM (top of the series) unless noted. Summed up:
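qHTS of the MIPE 4.0 collection: 500 myeloma cells/well, 48 h drug exposure at 37C in 5% CO2, then CellTiter-Glo for 5 min at room temperature before luminescence reading.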

Assay [17] is described as follows: Quantitative High-Throughput drug screen in 47 multiple myeloma cell lines against the NCATS MIPE library collection: KHM11_PLB cell viability assay (AID 1918962). Also: nearly all actives have a fitted effect of over 35% in size. Also: potency is read from the fitted curve at half-maximal effect. The gist of the method: as §3
In assay [18] the target is Luciferin 4-monooxygenase (Photinus pyralis) (UniProt P08659). Description: Primary firefly luciferase (FLuc) qHTS assay for identification of artifact compounds. (AID 1845220). Also: nearly all actives have a fitted effect of over 60% in size. The gist of the method:
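Titrated compounds were incubated 15 min at RT, protected from light, with luciferin and ATP at 10 uM; reaction started with 10 nM FLuc, luminescence imaged at 5 min, and concentration-response fitted by Hill equation.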

Results filed as inconclusive are left out. Calls of active or inactive are those of the source. Calls follow the shape of the dose curve; as a rule, active = well fitted curve in the direction sought with a large enough effect; inconclusive = small, poorly fitted or top-dose-only effect, or another doubt; inactive = no such curve, though single readings can be large; an effect the other way counts as inactive or inconclusive.

Chain of Phospholipid hydroperoxide glutathione peroxidase GPX4 (Homo sapiens) (P36969 whole entry, looked up): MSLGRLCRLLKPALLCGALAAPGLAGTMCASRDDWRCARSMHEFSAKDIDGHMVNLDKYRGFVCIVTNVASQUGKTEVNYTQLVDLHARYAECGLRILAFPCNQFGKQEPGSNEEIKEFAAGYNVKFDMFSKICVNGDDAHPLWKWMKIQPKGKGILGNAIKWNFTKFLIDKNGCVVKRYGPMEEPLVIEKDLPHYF
Chain of Metallo-beta-lactamase type 2 (Klebsiella pneumoniae) (C7C422 whole entry, looked up): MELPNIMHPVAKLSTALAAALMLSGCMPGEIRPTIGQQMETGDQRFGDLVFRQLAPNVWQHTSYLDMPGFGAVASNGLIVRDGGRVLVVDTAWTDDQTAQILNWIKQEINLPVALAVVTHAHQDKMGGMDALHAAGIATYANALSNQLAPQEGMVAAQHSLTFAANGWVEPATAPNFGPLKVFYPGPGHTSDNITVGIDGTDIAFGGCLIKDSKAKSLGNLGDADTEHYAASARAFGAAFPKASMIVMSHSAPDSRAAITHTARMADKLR
Chain of Glutathione peroxidase 1 (Homo sapiens) (P07203 whole entry, looked up): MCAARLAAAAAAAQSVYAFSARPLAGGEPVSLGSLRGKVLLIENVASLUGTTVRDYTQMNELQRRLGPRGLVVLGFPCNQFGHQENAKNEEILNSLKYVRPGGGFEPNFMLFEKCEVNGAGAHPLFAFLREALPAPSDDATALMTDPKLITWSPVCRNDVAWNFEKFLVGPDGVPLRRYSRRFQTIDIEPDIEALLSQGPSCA

Consider `Cc1cnc(NC(=O)C2=C(O)c3ccccc3S(=O)(=O)N2C)s1`, for which, in assay [1], the call was inactive. Besides, the Potency entry in assay [2], in [3], in [4], in assay [5], in [6] and in assay [7] was “inactive” throughout. The Potency entry in assay [8], in assay [9] and in [10] was “inactive” in each case.

Take `O=c1[nH]c(-c2ccc(C(F)(F)F)cc2)nc2c1CSCC2`: the Potency result in assay [2], in assay [3], in assay [11], in [14], in [6] and in assay [15] was “inactive” in each case. The Potency result in assay [8], in [9] and in assay [10] was “inactive” in each case. The compound was classed as inactive in [12] and in assay [13].

Take `O=C(Nc1nc2ccccc2n1CCN1CCOCC1)c1cccc([N+](=O)[O-])c1`: in assay [1], the compound was classed as inactive. Further, the Potency entry in assay [2], in assay [3] and in assay [10] was “inactive” throughout. Moreover, the Potency was 4.18 µM (active) in [6], 4.18 µM (active) in assay [15], 7.43 µM (active) in assay [8] and 4.69 µM (active) in [16].

Turning to `NC[C@H](O)c1ccc(O)c(O)c1`, the outcome in assay [1] was inactive. For the same compound, the Potency entry in [2], in assay [3], in assay [4], in [5], in assay [6] and in [7] was “inactive” in each case. Besides, the Potency result in assay [15], in assay [8], in assay [9], in assay [17] and in [10] was “inactive” in each case.

In the case of `CC(C)OC(=O)C1=CN(C(=O)c2ccc(F)c(F)c2)CC(C)(C)c2c1[nH]c1ccccc21`, the Potency result in assay [2], in [3], in assay [18], in assay [14], in [5] and in assay [15] was “inactive” each time. Further, the compound was classed as inactive in [12] and in assay [13].

Take `Cc1cccc(-c2[nH]c(C(C)(C)C)nc2-c2ccc3nccnc3c2)n1`: the result in assay [1] was inactive. For the same compound, the Potency result in assay [2] and in assay [3] was “inactive” in each case. The Potency in assay [4] was 3.32 µM (active); in assay [6], 5.26 µM (active); in [8], 6.62 µM (active); in [10] it was 2.64 µM (active).

On to `Nc1nc2ccc(OC(F)(F)F)cc2s1`, for which the compound was called inactive in assay [1]. Further, the Potency entry in assay [2], in [3], in assay [8], in assay [17] and in assay [10] was “inactive” each time. Also, the Potency in assay [4] is 13.2 µM (active); in assay [15], 16.6 µM (active).

Turning to `Cc1[nH]c(=O)c(C#N)cc1-c1ccncc1`, the outcome in assay [1] was inactive. Further, the Potency result in assay [2], in assay [3], in assay [5], in assay [8] and in assay [17] was “inactive” throughout. Besides, the Potency is 7.43 µM (active) in assay [4], 23.5 µM (active) in assay [6] and 18.7 µM (active) in [10].

In the case of `CC(C)C[C@H](NC(=O)[C@@H](O)[C@H](N)Cc1ccccc1)C(=O)O`, the compound was classed as inactive in [1]. Besides, the Potency entry in assay [2], in [3], in assay [6], in [15], in assay [8] and in [9] was “inactive” throughout. Further, the Potency in [17] was 20.9 µM (active); in [10] it was 18.7 µM (active).

For the compound `Cc1cnc(Nc2ccc(OCCN3CCCC3)cc2)nc1Nc1cccc(S(=O)(=O)NC(C)(C)C)c1`, the Potency entry in assay [2], in assay [3], in assay [18], in [14] and in [10] was “inactive” in each case. Further, the compound was classed as inactive in [12]. The Potency in assay [6] was 0.418 µM (active); in [8], 1.48 µM (active).

Take `CCOC(=O)N1CCC(=C2c3ccc(Cl)cc3CCc3cccnc32)CC1`: the compound was called inactive in assay [1]. For the same compound, the Potency entry in [2], in assay [3], in assay [6] and in assay [10] was “inactive” each time. In assay [15], the Potency is 0.0017 µM (active).
